# Source: ChEMBL document CHEMBL4513135, “CO-ADD screening of IQOG CSIS (Spain) compounds”
# Results with a measured potency or affinity are listed apart.
# System: Cryptococcus neoformans
# Conditions: Concentration 32 ug.mL-1; ASSAY_TEST Inhibition of Fungal Growth; detection method Resazurin; Absorption (OD600-OD570); plate type 384well; NBS; CORNING #3640
row,Compound,Inhibition [%]
1,CC(=O)Nc1nc(Cl)c(C#N)c(-c2ccccc2)c1C#N,-41.58
2,C#CCNC.O=C(O)C(=O)O,-8.52
3,COC(=O)/C(=C/c1ccc(O)cc1)NC(=O)c1ccccc1,-3.07
4,Cc1ccc(C2c3ccc4ccccc4c3Oc3nc4c(c(N)c32)CCCC4)cc1 (centres undefined),5.66
5,CCOC(=O)C1=C(C)OC(N)=C(C#N)C1c1ccc(F)cc1 (centres undefined),-57.32
6,COc1ccc(C=C2N=C(c3ccccc3)SC2=O)cc1,-2.03
7,OCc1cc2ccccc2[nH]1,-4.31
8,C#CCN(C)c1nc(NCCCCC2CCN(Cc3ccccc3)CC2)c(C#N)cc1C#N,-41.21
9,CC(C(=O)O)c1c[nH]c2ccccc12 (centres undefined),-3.89
10,CCOC(=O)c1c(C)nc(/N=N/c2nc(C)c(C(=O)OCC)c(-c3ccccc3)c2C#N)c(C#N)c1-c1ccccc1,-2.65
11,C#CCNc1ncc(C#N)c(N)n1,-34.7
12,COc1ccccc1C1C(C#N)=C(N)Oc2[nH]nc(C)c21 (centres undefined),-7.07
13,N#CC1=C(Cl)Oc2c(ccc3ccccc23)C1c1ccccc1[N+](=O)[O-] (centres undefined),-51.56
14,COC1=C(C#N)C(c2ccccc2)C(C=O)=C(Cl)N1 (centres undefined),-31.69
15,CN(C)c1cccc(C(=O)c2cccc(N(C)C)c2)c1,-8.01
16,COc1cc(C2c3c(nc4c(c3N)CCC4)Oc3ccc4ccccc4c32)ccc1O (centres undefined),-4.01
17,O=C(Cc1c[nH]c2ccccc12)NNCc1ccccc1,-1.3
18,CCOC(=O)c1c(C)nc(N)c(C#N)c1-c1cccs1,-31.89
19,Cc1nn(-c2ccccc2)c2ncnc(NCc3ccccc3)c12,-3.05
20,Cl.N#Cc1c(N)nc(NCCO)c(C#N)c1-c1ccccc1,-7.17

row,Compound,Inhibition [%]
1,CC1CN(C)c2c(C#N)c(-c3ccccc3)c(C#N)c(=N)n21 (centres undefined),-66.3
2,NC1(C(=O)O)CC1c1ccc2c(c1)OCO2 (centres undefined),-2.53
3,C#CCN(Cc1ccccc1)c1nc(N)c(C#N)c(-c2ccccc2)c1C#N,-25.11
4,Cc1cc(Br)cc(C)c1NC=C(C#N)C#N,-6.77
5,Cc1nn(-c2ccccc2)c2ncnc(Nc3ccccc3)c12,-2.23
6,C#CC[n+]1ccccc1N.[Br-],-3.96
7,C#CCN1CCc2nc3nc(N4CCCC4)c(C#N)cc3c(N)c2C1,-92.31
8,O=C(COc1ccc2ccccc2c1)N/N=C/c1c[nH]c2ccccc12,-4.09
9,CC(=NNC(N)=O)c1c[nH]c2ccccc12,-5.64
10,COc1nc2ccccc2cc1C=O,-2.5
11,NNC(=O)c1c[nH]c2ccc(OCc3ccccc3)cc12,0.02
12,Cn1ccnc1C1c2c(nc3c(c2N)CCC3)Oc2ccc3ccccc3c21 (centres undefined),-36.13
13,C#CCN(C)c1ncc(C#N)c(N)n1,-42.08
14,C=CCNCc1cc2cc(OCCCC3CCN(Cc4ccccc4)CC3)ccc2[nH]1.O.O=C(O)C(=O)O.O=C(O)C(=O)O,-57.95
15,Cc1ccc(CNNC(N)=O)cc1.Cl,-5.64
16,N#CC1(Br)C(=NBr)Oc2ccc3ccccc3c2C1c1ccccc1[N+](=O)[O-] (centres undefined),-80.32
17,N#CC1=C(N)Oc2ccc3ccccc3c2C1c1cccc([N+](=O)[O-])c1 (centres undefined),-44.61
18,Cc1ccc2nc(Cl)c(/C=N/OCc3ccccc3)cc2c1,-9.27
19,C#CCNc1nc(NC2CCN(Cc3ccccc3)CC2)c(C#N)cc1C#N.Cl,-92.81
